From PubChem BioAssay (EPA / NIEHS) come the findings set out here.

The structures appear in SMILES notation. Active and inactive are the calls of the source. How the source made its calls: active means hit-call score of the fitted dose curve at least 0.9, where 1 is the maximum; inactive means score below 0.9.

Read-out in this assay: growth arrest and DNA damage 45 (GADD45B), GADD45B (gene 4616)
Briefly: LTEA_HepaRG_GADD45B: Life Technologies and Expression Analysis (LTEA) Assay for growth arrest and DNA damage 45 (GADD45B) using HepaRG (AID 2283461). The note with it: mRNA level, 48 h; actives raise or lower the signal. On the procedure:
LTEA_HepaRG is a cell based, multiplexed-readout assay that uses HepaRG, a human liver cell line, with measurements taken at 48 hours after chemical dosing on a 96-well plate.LTEA_HepaRG_GADD45B is one of 102 assay component(s) measured in the LTEA HepaRG cell culture assay. It is a marker of Cell proliferation, survival, death.Data from the assay component LTEA_HepaRG_GADD45B was analyzed into 1 endpoint. This assay endpoint, LTEA_HepaRG_GADD45B, was analyzed with bidirectional fitting relative to DMSO as the negative control and baseline of activity. Using a type of inducible reporter, measures of mRNA induction for gain or loss-of-signal activity can be used to understand regulation of transcription factor activity. To generalize the intended target to other relatable targets, this assay endpoint is annotated to the mutagenicity response intended target family, where the subfamily is Cell proliferation, survival, death.
A total of 1060 chemcials from the ToxCast library were tested in eight-point concentration-response experiments. Cell culture and cytotoxicity assays were conducted at Thermo Fisher Scientific's Custom Services facility (Madison, WI). A single lot of human HepaRG cells (Thermo Fisher Scientific, Frederick, MD) was used for the cell culture experiments. 96-well format collagen type I coated plates of human HepaRG cells were prepared using established methods. Briefly, cryopreserved HepaRG cells were thawed, plated at a density of approximately 100,000 cells/well in HepaRG Thaw, Plate, and General Purpose media (HPRG770, Thermo Fisher Scientific), and incubated for 48 hours. 0.5% DMSO was selected as vehicle control to balance the requisite need of DMSO in HepaRG cultures to maintain differentiation (for example, baseline metabolism, proportions of hepatocytes vs. cholangiocytes), while enabling further hepatic receptor pathway activation (for example, PXR and CAR) in response to chemical exposure. 48 hours after plating, the culture medium was replaced with HepaRG Serum-Free Incudtion Media. Cells were exposed to each test chemical in duplicate and maintained in CO2 incubators for another 48 hours. Chemical plates were thawed to room temperature and 200x concentrations of treatment groups were prepared. 8-point conentration-reponse curves were made with the highest exposure at 100 uM, followed by half-log dilutions, all in 0.5% DMSO. Each test plate contained variouse controls, induction positive controls (1mM phenobarbital), cytotoxicity positive controls ([…] aflatoxin B1), vehicle controls (0.5% DMSO), and total lysis controls (0.5% DMSO). Cell morphology images were taken using an Essen IncuCyte FLR automated microscope, with six 96-well plates imaged in about 24 minutes. Images were captured and exported and JPEG files. Spent culture media was transfered to black-well plates for the LDH assay, and remaining media was sorted at -80 C for later use. Cells were treated with RLT buffer and frozen until shipped for gene expression analysis. Total RNA was isolated from the cell suspension in 75 uL of Buffer RLT (Qiagen, Germantown, MD 20874) by Quintiles/Expression Analysis (Durham, NC) using a custom isolation procedure. Total RNA from each plate well was transferred to a preamplification plate. Fluidigm's 96.96 Dynamic ArrayTM (Fluidigm, Amsterdam, the Netherlands) technology was used for gene expression analyses by quantitative reverse transcription polymerase chain reaction (qRT-PCR, performed by Quintiles/Expression Analysis, Durham, NC)89. Standard TaqManTM Assays (Applied Biosystems/ThermoFisher Scientific, Foster City, CA) were used to assess the expression of 93 genes selected based on their selectivity and sensitivity to important hepatic receptors known to be modulated by environmental chemicals; importance in human hepatocyte functionality; and hepatotoxicity. […]
Regarding `CCCOC(=O)c1cc(O)c(O)c(O)c1`, the result was inactive.

Regarding `O=C(Nc1ccc(Cl)cc1)Nc1ccc(Cl)c(Cl)c1`, the half-maximal activity concentration (AC50) was 22.9 µM (active).

Regarding `O=C(O)c1ccccc1C(=O)OCc1ccccc1`, the result was inactive.

As for `CCCCCCCC[Si](OCC)(OCC)OCC`, the compound was called inactive.

As for `C[C@]12CC[C@@H]3c4ccc(O)cc4CC[C@H]3[C@@H]1CC[C@H]2O`, the call was inactive.

For `CC(O)CC(C)(C)O` (stereo not given), the outcome was inactive.

For the compound `O=C(O)c1ccccc1-n1cc(C(=O)O)c(=O)c2cc(Nc3c(F)cc(F)cc3Cl)c(Cl)cc21`, the compound was classed as inactive.

As for `CN1C(=O)CC[C@H]1c1cccnc1`, the compound was classed as inactive.

Consider `Clc1ccccc1C(c1ccccc1)(c1ccccc1)n1ccnc1`, for which the outcome was inactive.

For the compound `O=C(O)Cn1c(=O)n(Cc2ccc(Br)cc2F)c(=O)c2ccc(Cl)cc21`, the result was inactive.

Turning to `O=c1c(-c2ccc(O)cc2)coc2cc(O)cc(O)c12`, the compound was called inactive.

In the case of `CCCCCCCCCCCCO`, the result was inactive.

Consider `OCCO`, for which the compound was classed as inactive.

Turning to `O=CCCCC=O`, the call was inactive.

Consider `CCCCOC(=O)CC(CC(=O)OCCCC)(OC(C)=O)C(=O)OCCCC`, for which the compound was classed as inactive.

Regarding `Cc1cn([C@H]2C[C@H](N=[N+]=[N-])[C@@H](CO)O2)c(=O)[nH]c1=O`, the result was inactive.

In the case of `COc1cccc([C@H](O)C2CCN(CCc3ccc(F)cc3)CC2)c1OC`, the call was inactive.

Take `CO[C@H]1/C=C/O[C@@]2(C)Oc3c(C)c(O)c4c(O)c(c(/C=N/N5CCN(C)CC5)c(O)c4c3C2=O)NC(=O)/C(C)=C\C=C\[C@H](C)[C@H](O)[C@@H](C)[C@@H](O)[C@@H](C)[C@H](OC(C)=O)[C@@H]1C`: the outcome was inactive.

For `NC(=O)c1nc(-c2cccc(-c3cc(F)ccc3OCC(F)(F)C(F)(F)F)c2)n[nH]1`, the AC50 was 77.2 µM (active).

As to `CC[C@H](NC(=O)c1cc(F)ccc1NS(=O)(=O)c1cccc2cccnc12)c1ccccc1`, the result was inactive.

As to `CCO[Si](CCCNC(N)=O)(OCC)OCC`, the call was inactive.

As for `CCOC(=O)O[C@H](C)OC(=O)c1ccc2c(c1)cc(C(=O)NC1CCN(C(C)C)CC1)n2Cc1cc(-c2ccc(Cl)s2)on1`, the compound was classed as inactive.

Take `OC12N=C(c3ccccc3)SC1Cc1cc(Cl)ccc12` (stereo not given): the AC50 was 3.34 µM (active).

For the compound `O=C1c2ccccc2C(=O)N1CCc1noc(-c2ccc(CN3CCCCCC3)s2)n1`, the compound was called inactive.

Turning to `O=C(OCCCCCCOC(=O)c1ccccc1)c1ccccc1`, the call was inactive.

Regarding `NCc1cccc(C2CCN(C(=O)c3ccc(C#Cc4ccccc4F)o3)CC2)c1`, the compound was called inactive.

On to `CC(C)(C)c1cc(/C=C2\SC(N)=NC2=O)cc(C(C)(C)C)c1O`, for which the AC50 was 35.5 µM (active).

Turning to `Cc1c2ccccc2c(C)c2c1ccc1ccccc12`, the AC50 is 50 µM (active).

On to `Cc1ncc(CO)c(CO)c1O`, for which the call was inactive.

As for `Oc1ccccc1`, the compound was classed as inactive.

Consider `Cc1ccc2oc(CN(Cc3ccccc3)C(=O)Nc3c(F)cc(F)cc3F)c(-c3ccc(Cl)cc3)c2c1`, for which the result was inactive.

`COCC(C)OCC(C)OCC(C)O` (stereo not given): the call was inactive.

Turning to `Cc1cccc2ccccc12`, the call was inactive.

With `CN1C(=O)N(c2ccccc2Br)Cc2cnc(Nc3ccc4c(c3)OCC(CO)O4)nc21` (stereo not given), the AC50 was 81.6 µM (active).

On to `CCN(Cc1cccnc1)C(=O)c1cccc(Cl)c1[C@]1(C)C(=O)N(Cc2ccc(OC)cc2OC)c2ccc(Cl)cc21`, for which the outcome was inactive.

Regarding `CCN(CC)C(=O)c1cc(S(=O)(=O)Cc2ccccc2)c(N2CCC(c3ccccc3)CC2)cc1N(CC)CCN(C)C`, the compound was called inactive.

Take `O=C(O)Cc1cc(I)c(Oc2ccc(O)c(I)c2)c(I)c1`: the AC50 is 50 µM (active).

`CN(C)c1ccc(C(=C2C=CC(=[N+](C)C)C=C2)c2ccc(N(C)C)cc2)cc1`: the AC50 is 3.56 µM (active).

With `Clc1cc(Cl)c2c(c1)N=C1CCCCCN1C2`, the AC50 was 6.31 µM (active).

On to `CC(C)(c1cc(Br)c(O)c(Br)c1)c1cc(Br)c(O)c(Br)c1`, for which the AC50 is 74.5 µM (active).
